The results in this text go back to PubChem BioAssay (Tox21).

Records with an inconclusive call do not appear. Values without a mark were called inactive. The source made the active and inactive calls. Unless noted, the call rests on the fitted dose curve; in most records, active means well fitted curve in the direction sought with a large enough effect in the repeat runs; inconclusive means weak or mixed curves; inactive means no such curve, though single readings can be large; an effect the other way counts as inactive or inconclusive.

The nature of test [1]: qHTS assay to identify small molecule antagonists of the vitamin D receptor (VDR) signaling pathway - cell viability counter screen (AID 743225). Further: on the % scale 0 is the no-effect control and ±100 the full control effect; nearly all actives have a fitted effect of over 50% in size. Put shortly:
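Same-well multiplex: following 16 h treatment of HEK 293T cells carrying a UAS-driven beta-lactamase reporter with compound and agonist (3 nM final), and a 2 h FRET substrate step, CellTiter-Glo was added and luminescence read after 30 min.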
(In general: In qHTS, concentration-response curves come from the screen itself.)

A short description of test [2]: qHTS assay to identify small molecule agonists of the NFkB signaling pathway - cell viability counter screen (AID 1159515; calls by dose curve; further: series mostly up to about 61 µM; on the % scale 0 is the no-effect control and ±100 the full control effect; nearly all actives have a fitted effect of over 55% in size). Put shortly: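 Luminescence from CellTiter-Glo (30 min, room temperature) gives viability, measured in the same wells as the beta-lactamase reporter read. Cells were NFkB-bla ME-180, 2,000 per well, treated 5 hr with compounds.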
A short description of test [3]: qHTS assay to identify small molecule agonists of the endoplasmic reticulum stress response signaling pathway (AID 1159516; active means well fitted activation curve with a large enough effect in the signal ratio in the repeat runs, not every such curve was filed as active; the % refers to the signal ratio; further: potency means the concentration at half of the fitted maximal effect). The method in brief: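 Read-out is beta-lactamase cleavage of a FRET substrate (405 nm excitation; 460 and 530 nm emissions) in ESRE-bla HeLa cells after a 5 hr compound exposure at 37 C. Substrate incubation ran 2 hr at room temperature.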

Test [4] is described as follows: qHTS assay to identify small molecule agonists of the endoplasmic reticulum stress response signaling pathway - cell viability counter screen (AID 1159517; calls by dose curve;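 further: HeLa cells carrying an ER stress response element beta-lactamase reporter; series mostly up to about 61 µM; on the % scale 0 is the no-effect control and ±100 the full control effect; nearly all actives have a fitted effect of over 50% in size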). The method in brief: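 Luminescence readout: CellTiter-Glo, 30 min RT, same wells as the ESRE-bla reporter read. HeLa ESRE-bla, 1,500 cells/well, o/n 37 C; cpd 5 hr 37 C/5% CO2.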
A short description of test [5]: qHTS assay to identify small molecule antagonists of the retinoid-related orphan receptor gamma (ROR-gamma) signaling pathway - cell viability counter screen (AID 1159520). Further: on the % scale 0 is the no-effect control and ±100 the full control effect; nearly all actives have a fitted effect of over 50% in size. Put shortly: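 Tet-on ROR gamma CHO cells (1,000/well) were plated 4 hr, given compounds in DMSO for 2 hr at 37 C, then induced with 1 uM final doxycycline for 16 hr. Viability was read as ATP by CellTiter-Glo luminescence after 30 min.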

The target of test [6] is Nuclear receptor ROR-gamma (Homo sapiens) (UniProt P51449). Briefly: qHTS assay to identify small molecule antagonists of the retinoid-related orphan receptor gamma (ROR-gamma) signaling pathway (AID 1159521;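 further: CHO cells with doxycycline inducible ROR-gamma driving an RORE luciferase reporter; top concentration of the series differs between compounds; on the % scale 0 is the no-effect control and ±100 the full control effect; nearly all actives have a fitted effect of over 50% in size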). Put shortly:
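Inducible-expression reporter assay: doxycycline (1 uM final) switched on RORγ in CHO cells bearing a ROR response element-luciferase construct, with test compounds present from 2 h beforehand. Decreased luminescence after 16 h defined antagonist activity.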

A short description of test [7]: qHTS assay to identify small molecule agonists of the AP-1 signaling pathway - cell viability counter screen (AID 1159525; calls by dose curve; further: nearly all actives have a fitted effect of over 55% in size). Put shortly:
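ME-180 AP-1-bla, 2500 cells/well, Opti-MEM + 0.5% dialyzed FBS; overnight 37 °C; cpd 15-pt titration, 5 h 37 °C; CellTiter-Glo 30 min RT; luminescence read; normalised to TOAB and DMSO controls.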

A short description of test [8]: qHTS assay to identify small molecule agonists of the AP-1 signaling pathway (AID 1159526; calls by dose curve; further: on the % scale 0 is the no-effect control and ±100 the full control effect).
For test [9], the target named is Retinoic acid receptor RXR-alpha (Homo sapiens) (UniProt P19793). Nature of the test: qHTS assay to identify small molecule agonists of the RXR signaling pathway (AID 1159527; calls by dose curve; further: nearly all actives have a fitted effect of over 35% in size; further: potency means the concentration at half of the fitted maximal effect; on activation: on the % scale 0 is the no-effect control and ±100 the full control effect). Put shortly:
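Compounds in DMSO were added to RXR-alpha-UAS-bla HEK 293T cells kept in 2% charcoal-stripped serum, and incubated 16 hr at 37 C with 5% CO2. Reporter signal came from a 2 hr B/G FRET substrate step.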

Test [10] can be described thus: qHTS assay to identify small molecule agonists of the RXR signaling pathway - cell viability counter screen (AID 1159529). Put shortly:
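Counter screen: CellTiter-Glo luminescence. Cells: RXR-alpha-UAS-bla HEK 293T. Medium: 2% charcoal-stripped FBS. Treatment: 16 h, 37 C. Reagent incubation: 30 min, RT.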

Test [11] is described as follows: qHTS assay to identify small molecule antagonists of the retinoid acid receptor (RAR) signaling pathway - cell viability counter screen (AID 1159551). Further: on the % scale 0 is the no-effect control and ±100 the full control effect; nearly all actives have a fitted effect of over 35% in size. Put shortly: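 Luminescent ATP quantitation (CellTiter-Glo) gave cell viability in C3RL4 cells exposed to test chemicals for 6 h at 37 C alongside 1 uM final retinol.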
Test [12] in a line: qHTS assay to identify small molecule agonists of the vitamin D receptor (VDR) signaling pathway - cell viability counter screen (AID 743224). The method in brief: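 Luminescence from CellTiter-Glo, read after 30 min at room temperature, reports viability of VDR-bla cells treated with compounds for 16 h at 37C in the wells used for the beta-lactamase FRET read.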
The nature of test [13]: qHTS assay to identify small molecule antagonists of the retinoic acid receptor (RAR) signaling pathway (AID 1159552; further: nearly all actives have a fitted effect of over 50% in size; further: potency means the concentration at half of the fitted maximal effect). Put shortly: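 Antagonism of retinol-induced RARE reporter activity was measured in C3RL4 cells. Exposure to compounds and 1 uM final retinol lasted 6 hr at 37 C, with luminescence as endpoint.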
The nature of test [14]: qHTS assay to identify small molecule agonists of the retinoic acid receptor (RAR) signaling pathway (AID 1159553). Further: potency means the concentration at half of the fitted maximal effect. The method in brief: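 Luminescence from a RARE-driven luciferase reporter in C3RL4 cells served as the read-out, measured after 30 min with detection reagent at room temperature. Compounds in DMSO were applied for 6 hr at 37 C following overnight seeding.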

Test [15] can be described thus: qHTS assay to identify small molecule antagonists of the estrogen related receptor (ERR) signaling pathway - cell viability counter screen (AID 1224818).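 Further: series mostly up to about 46 µM; viability measured after 17.5 h of compound exposure; on the % scale 0 is the no-effect control and ±100 the full control effect.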 The method in brief:
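Multiplexed counter screen to separate cytotoxic compounds from true ERR modulators. ERR cells received DMSO-dissolved compounds after a 6 h pre-incubation, were exposed 17.5 h at 37 C, then assayed with CellTiter-Fluor fluorescence.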

A short description of test [16]: qHTS assay to identify small molecule antagonists of the estrogen related receptor signaling pathway with the pleiotropic PPARgamma coactivator (PGC) cell viability counter screen (AID 1224822;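 further: series mostly up to about 46 µM; viability read after 17.5 h compound exposure; on the % scale 0 is the no-effect control and ±100 the full control effect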). Put shortly:
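Cells: PGC/ERR, 2,000/well, 1536-well format. Pre-incubation 6 h, 37 C/5% CO2. Compound exposure 17.5 h, 37 C. Detection: CellTiter-Fluor, 30 min, fluorescence.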

Sequence of Retinoic acid receptor RXR-alpha (Homo sapiens) (P19793 whole entry, looked up): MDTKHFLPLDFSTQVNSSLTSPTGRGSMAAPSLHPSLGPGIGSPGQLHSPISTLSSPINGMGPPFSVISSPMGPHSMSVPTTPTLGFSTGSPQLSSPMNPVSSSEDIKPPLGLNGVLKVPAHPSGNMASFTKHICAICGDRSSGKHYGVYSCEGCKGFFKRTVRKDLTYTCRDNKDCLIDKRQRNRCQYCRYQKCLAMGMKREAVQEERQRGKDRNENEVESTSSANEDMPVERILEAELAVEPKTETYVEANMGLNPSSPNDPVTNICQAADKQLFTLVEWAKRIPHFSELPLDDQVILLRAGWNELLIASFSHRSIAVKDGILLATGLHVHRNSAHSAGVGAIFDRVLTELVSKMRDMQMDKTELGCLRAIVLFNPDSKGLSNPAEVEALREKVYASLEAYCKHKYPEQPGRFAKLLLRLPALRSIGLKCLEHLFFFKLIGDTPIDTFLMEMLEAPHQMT

Regarding `NCCc1cc(O)c(O)cc1O`, the Potency entry in test [1], in test [2], in test [4], in test [5], in test [6] and in [7] was “inactive” in each case. Besides, the Potency entry in [8], in test [9], in test [10] and in test [11] was “inactive” each time. The Potency in test [3] was 4.25 µM (active).
Take `Cc1nc(N(C)C)nc(OC(=O)N(C)C)c1C`: the Potency result in test [12], in test [1], in [2], in test [3], in [4] and in [5] was “inactive” throughout. In addition, the Potency entry in test [6], in [7], in [8], in test [9], in test [10] and in [11] was “inactive” throughout. The Potency result in test [13] and in test [14] was “inactive” in each case.
Take `COc1ccccc1N1CCNCC1`: the Potency entry in test [1], in test [2], in test [3], in test [4], in [5] and in test [6] was “inactive” each time. Moreover, the Potency entry in [7], in test [8], in test [9], in [10] and in test [11] was “inactive” each time. In addition, the call in test [15] and in test [16] was inactive.
On to `N#CC(C#N)=Cc1ccc(O)c(O)c1`, for which the Potency result in test [12], in test [1], in test [2], in test [3], in test [4] and in test [5] was “inactive” throughout. Also, the Potency result in test [6], in test [7], in [8], in test [9], in test [10] and in test [11] was “inactive” each time. Further, in test [13], the Potency result was “inactive”. Also, in test [14], the Potency is 26.6 µM (active). Besides, the compound was called inactive in [15] and in [16].
For the compound `O=C(Cc1ccccc1)c1ccccc1`, the Potency entry in test [12], in test [2], in test [3], in test [4], in test [5] and in [6] was “inactive” in each case. In addition, the Potency result in test [7], in test [8], in [9], in [10], in test [11] and in test [13] was “inactive” throughout.
As for `O=[N+]([O-])O[C@H]1CO[C@H]2[C@@H]1OC[C@H]2O[N+](=O)[O-]`, the Potency result in test [12], in test [1], in test [2], in [3], in [4] and in [5] was “inactive” in each case. Moreover, the Potency entry in test [6], in test [7], in test [8], in [9], in [10] and in test [11] was “inactive” in each case.
On to `CCCCCCCCCCCCN=C(N)N`, for which the results for the viability change, negative = cytotoxic in [1] and in test [7] were -22.1% [at 3.11 µM] and -1.76% [at 2.72 µM], respectively. Besides, the activity, negative = cytotoxic in test [2] is -2.48% [at 3.12 µM]. Besides, the activation in [3] is 0.217% [at 3.11 µM]; in [8], 1.6% [at 2.72 µM]; in test [9], 1.85% [at 2.71 µM]; in [14], -2.89% [at 3.75 µM]. Besides, the activity change, negative = cytotoxicity in test [4] was 5.11% [at 3.11 µM]; in test [10], -15.3% [at 2.72 µM]; in test [11], 2.05% [at 3.27 µM]. Also, the activity, negative = cytotoxicity in test [5] was -5.37% [at 3.27 µM]. Also, the activity change, negative = inhibition in test [6] was -12% [at 3.27 µM].
As to `C#CC(O)(C=CCl)CC` (stereo unspecified), the Potency entry in test [1], in test [2], in test [3], in test [4], in test [5] and in test [6] was “inactive” throughout. In addition, the Potency entry in test [7], in [8], in test [9], in test [10], in [11] and in [13] was “inactive” in each case. Further, the Potency entry in test [14] was “inactive”.
In the case of `Clc1ccccc1`, the Potency result in [12], in test [1], in test [2], in [3], in test [4] and in [5] was “inactive” throughout. For the same compound, the Potency entry in test [6], in test [7], in test [8], in [9], in test [10] and in test [11] was “inactive” each time. The Potency result in [13] and in [14] was “inactive” throughout.
As for `O=C(Cl)OCCOCCOC(=O)Cl`, the Potency result in test [2], in [3], in test [4], in test [5], in [6] and in test [7] was “inactive” throughout. The Potency entry in test [8] and in test [11] was “inactive” throughout. The figures for the Potency in [9] and in [13] were 2.19 µM (active) and 12.2 µM (active), respectively.
Regarding `Cc1nnc(-c2ccccc2)c(=O)n1N`, the Potency result in [2], in test [3], in test [4], in test [5], in [6] and in test [7] was “inactive” throughout. Also, the Potency entry in test [8], in test [9], in [10], in test [11], in [13] and in [14] was “inactive” throughout.
`C=CC(=O)NC(C)(C)CC(C)=O`: the Potency entry in [2], in test [3], in test [4], in test [5], in [6] and in [7] was “inactive” each time. Besides, the Potency entry in [8], in test [9], in test [10], in test [11], in [13] and in test [14] was “inactive” each time.
As to `CCN(C(C)=O)c1cccc(-c2ccnc3c(C#N)cnn23)c1`, the Potency result in test [1], in test [2], in test [3], in test [4], in test [5] and in test [6] was “inactive” in each case. Also, the Potency entry in [7], in test [8], in [9], in test [10], in test [11] and in test [13] was “inactive” each time. The Potency entry in test [14] is “inactive”.
As to `CC[N+]1(CCOC(=O)C(O)(c2ccccc2)c2ccccc2)CCCCC1`, the Potency result in [2], in test [3], in [4], in test [5], in [6] and in test [7] was “inactive” in each case. Also, the Potency result in test [8], in [9], in test [10] and in test [11] was “inactive” throughout.
As to `O=C(Cc1ccccc1)OCCc1ccccc1`, the Potency entry in test [12], in [1], in test [2], in test [3], in test [4] and in [5] was “inactive” each time. Moreover, the Potency result in test [6], in [7], in [8], in test [9], in test [10] and in test [11] was “inactive” each time. Moreover, in [13], the Potency entry is “inactive”.
For the compound `C=CCOCC1CO1` (stereo unspecified), the Potency result in test [12], in [1], in test [2], in test [3], in test [4] and in test [5] was “inactive” in each case. Moreover, the Potency entry in test [6], in test [7], in test [8], in test [9], in test [10] and in test [11] was “inactive” in each case.
On to `O=C(O)COc1cc(Cl)c(Cl)cc1Cl`, for which the Potency entry in [12], in [2], in test [3], in [4], in test [5] and in [6] was “inactive” each time. In addition, the Potency result in test [7], in test [8], in [10], in [11] and in [13] was “inactive” in each case. For the same compound, the Potency in [9] was 24.6 µM (active).
On to `C[C@H](N)[C@H](O)c1ccc(O)c(O)c1`, for which the Potency entry in test [2], in test [3], in test [4], in test [5], in test [6] and in test [7] was “inactive” throughout. Further, the Potency result in test [8], in [9], in test [10], in [11], in test [13] and in test [14] was “inactive” in each case.
Turning to `CN1CC[C@]23c4c5ccc(O)c4O[C@H]2[C@@H](O)CC[C@H]3[C@H]1C5`, the Potency entry in [12], in test [1], in test [2], in test [3], in test [4] and in test [5] was “inactive” throughout. Moreover, the Potency entry in test [6], in [7], in test [8], in [9], in test [10] and in test [11] was “inactive” each time. The Potency result in test [13] was “inactive”.
